In PubChem BioAssay (Tox21) one finds Potency, outcome and max activation data, which are given here for 8 compounds.

Each structure is given as a SMILES string. A number with no mark means an inactive call. Records with an inconclusive call do not appear. The source made the active and inactive calls. Unless noted, the call rests on the fitted dose curve; in most records, active means well fitted curve in the direction sought with a large enough effect in the repeat runs; inconclusive means weak or mixed curves; inactive means no such curve, though single readings can be large; an effect the other way counts as inactive or inconclusive.

Assay [1] can be described thus: qHTS assay to identify small molecule agonists of the estrogen receptor alpha (ER-alpha) signaling pathway in the presence of an antagonist - cell viability counter screen (AID 1259386).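 Further: series mostly up to about 92 µM; cells exposed to compounds for 22 h at 37 °C before the viability read; nearly all actives have a fitted effect of over 30% in size.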 The essentials: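 Steps: 5-day stripped-FBS culture; seed and incubate 24hr; add ICI-182,780 (10.0nM final); pin 15-point compound titration; incubate 22hr at 37C; add CellTiter-Fluor at 21hr; read fluorescence.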
Background: Quantitative high-throughput screening tests each substance at several concentrations.

Assay [2] has as its target Progesterone receptor (Homo sapiens) (UniProt P06401). Description: qHTS assay to identify small molecule agonists of the progesterone receptor (PR) signaling pathway (AID 1346784; calls by dose curve; further: nearly all actives have a fitted effect of over 30% in size). In short, it runs like this:
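Seed PR-UAS-bla HEK 293T cells (2% charcoal-stripped FBS), incubate 6 hr at 37C; add compounds in DMSO, 16 hr at 37C; add LiveBLAzer B/G substrate, 2 hr RT; read fluorescence intensity.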

Assay [3] shares this target. Put plainly: qHTS assay to identify small molecule antagonists of the progesterone receptor (PR) signaling pathway (AID 1346795; active means well fitted inhibition curve with a large enough effect in the signal ratio in the repeat runs, not every such curve was filed as active; the % refers to the signal ratio). The essentials:
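Screening used a GripTite HEK293T line with PR-responsive UAS-beta-lactamase. Cells were challenged with compound in the presence of 1 nM R5020 final for 16 hr at 37C; B/G FRET substrate, 2 hr room temperature, fluorescence.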

A short description of assay [4]: qHTS assay to identify small molecule antagonists of the progesterone receptor (PR) signaling pathway - cell viability counter screen (AID 1346798). Further: series mostly up to about 92 µM; nearly all actives have a fitted effect of over 50% in size. In short, it runs like this: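 Measures cytotoxicity in parallel with the PR antagonist reporter read: HEK293T PR-UAS-bla cells get compound and R5020 for 16 hr, and remaining viable cells are quantified by CellTiter-Glo luminescence.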

Assay [5] is described as follows: qHTS assay to identify small molecule agonists of the progesterone receptor (PR) signaling pathway - cell viability counter screen (AID 1346799; calls by dose curve; further: nearly all actives have a fitted effect of over 45% in size). In short, it runs like this: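 Using the same plates as the PR reporter screen, HEK293T PR-UAS-bla cells received compounds for 16 hr at 37C and were then lysed with CellTiter-Glo; luminescence was read 30 min later at room temperature.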

The nature of assay [6]: qHTS assay to identify small molecule antagonists of the TGF-beta/Smad signaling pathway - cell viability counter screen (AID 1346824). Further: nearly all actives have a fitted effect of over 50% in size. The essentials: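 Cytotoxicity counter-screen run in the same wells as the beta-lactamase Smad reporter read: CellTiter-Glo luminescence after 30 min at room temperature. HEK 293T SBE-bla cells had 5 hr compound exposure at 37 C with TGF-beta1 (0.25 ng/mL stock).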

The nature of assay [7]: qHTS assay to identify small molecule agonists of the TGF-beta/Smad signaling pathway - cell viability counter screen (AID 1346829). Further: top concentration of the series differs between compounds; nearly all actives have a fitted effect of over 45% in size. The essentials:
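Here the cytotoxicity of library compounds is measured in SBE-bla HEK 293T cells treated for 5 hr, using CellTiter-Glo added to wells already read for the beta-lactamase reporter.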

The target in assay [8] is Thyrotropin-releasing hormone receptor (Homo sapiens) (UniProt P34981). Put plainly: qHTS assay to identify small molecule antagonists of the thyrotropin-releasing hormone receptor (TRHR) signaling pathway (AID 1346877; active means well fitted inhibition curve with a large enough effect in the repeat runs, not every such curve was filed as active; further: series mostly up to about 51 µM). In short, it runs like this: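 Human TRHR in HEK293 cells; inhibition of the intracellular calcium rise triggered by 1 nM TRH was followed by fluorescence over 3 min. Compounds were run at 15 concentrations, three replicates each.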

Assay [9] shares this target. Description: qHTS assay to identify small molecule agonists of the thyrotropin-releasing hormone receptor (TRHR) signaling pathway (AID 1346891; calls by dose curve;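 further: HEK293 cells expressing TRHR with calcium dye readout; series mostly up to about 58 µM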). The essentials: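 Overnight-plated (18 h, 37 °C, 5% CO2) TRHR-Hek293 cells; 2 h calcium dye at 37 °C; compound in DMSO; 3-min kinetic fluorescence read.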
Assay [10] can be described thus: Caspase-3/7 induction in HepG2 cells by small molecules, qHTS assay (AID 1346978). Further: nearly all actives have a fitted effect of over 15% in size. In short, it runs like this: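 Caspase-3/7 induction was measured by Caspase-Glo 3/7 luminescence (30 min, room temperature) after a 17 hr compound exposure of wild-type HepG2 cells seeded at 2,000 per well and pre-incubated 5 hr.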
A short description of assay [11]: Caspase-3/7 induction in CHO-K1 cells by small molecules, qHTS cell viability counter screen (AID 1346979). Further: nearly all actives have a fitted effect of over 35% in size. Further: potency means the concentration at half of the fitted maximal effect. The essentials:
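Multiplexed with Caspase-Glo 3/7 in CHO-K1 cells, this counter screen added CellTiter-Fluor after 16hr of compound exposure and recorded fluorescence 1hr later.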

Assay [12] can be described thus: Caspase-3/7 induction in CHO-K1 cells by small molecules, qHTS assay (AID 1346980). Further: nearly all actives have a fitted effect of over 15% in size. In short, it runs like this:
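Luminescent Caspase-Glo 3/7 read (30min, room temperature) quantified apoptosis induction. Cells were wild-type CHO-K1, treated with compound for 17hr at 37 C and 5% CO2.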

For assay [13], the target named is Nuclear receptor subfamily 1 group I member 2 (Homo sapiens) (UniProt O75469). Description: CYP3A4 induction through human pregnane X receptor (PXR) by small molecules, qHTS assay (AID 1346984). Further: nearly all actives have a fitted effect of over 40% in size. Further: potency means the concentration at half of the fitted maximal effect. The essentials:
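Human PXR activation is tracked via CYP3A4 promoter-luciferase in DPX-2 (HepG2) cells. Compounds treat cells for 24hr at 37C, and luminescence is read after One-Glo.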

In assay [14] the target is Cytochrome P450 2D6 (Homo sapiens) (UniProt P10635). Put plainly: Cytochrome P450 Family 2 Subfamily D Member 6 (CYP2D6) small molecule antagonists: luciferase reporter qHTS assay (AID 1671196). Further: nearly all actives have a fitted effect of over 50% in size. Further: potency means the concentration at half of the fitted maximal effect. In short, it runs like this:
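Quantitative HTS of Tox21 chemicals against CYP2D6 using a luminescent proluciferin substrate. After NADPH addition, 1 h room-temperature reaction; luminescence recorded 20 min post detection reagent.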
(In a reporter assay the amount or activity of a reporter protein is the signal.)

A short description of assay [15]: Human pregnane X receptor (PXR) small molecule agonists, qHTS cell viability counter screen (AID 1346977). Further: nearly all actives have a fitted effect of over 50% in size. Further: potency means the concentration at half of the fitted maximal effect. The essentials:
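After a 5hr pre-incubation, PXR-Luc HepG2 cells received compounds plus positive control in DMSO and were kept 24hr at 37C. Cell viability was quantified by fluorescence from CellTiter-Fluor added for the final hour.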

Assay [16] concerns the target Nuclear receptor subfamily 1 group I member 2 (Rattus norvegicus) (UniProt Q9R1A7). Description: Rat pregnane X receptor (rPXR) activation by small molecules, qHTS assay (AID 1346983). Further: nearly all actives have a fitted effect of over 20% in size. As to conditions: rPXR luciferase reporter cells, One-Glo luminescence, 24 h; max activation: active compounds read high. The essentials:
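Luminescent readout (One-Glo luciferase, 30 min room temperature) followed 24 hr compound treatment at 37 C of rPXR cells plated 2,000 per well and preincubated 5hr; qHTS format with compounds delivered in DMSO.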

For assay [17], the target named is Nuclear receptor subfamily 1 group I member 2 (Homo sapiens) (UniProt O75469). Description: Human pregnane X receptor (PXR) activation by small molecules, qHTS assay (AID 1346985). Further: nearly all actives have a fitted effect of over 40% in size. Further: potency means the concentration at half of the fitted maximal effect. In short, it runs like this: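 DPX-2 cells (HepG2 co-transfected with a PXR response element and a CYP3A4-promoter luciferase construct) were seeded at 2,000 per well, rested 5 hr at 37C, then exposed to DMSO-dissolved compounds for 24 hr. Activation was read as luciferase luminescence.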

Assay [18] can be described thus: qHTS assay to identify small molecule agonists of the TGF-beta/Smad signaling pathway (AID 1346859; active means well fitted activation curve with a large enough effect in the signal ratio in the repeat runs, not every such curve was filed as active; the % refers to the signal ratio; further: series mostly up to about 77 µM). The essentials: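 Beta-lactamase reporter activity downstream of Smad binding elements was measured in stably transfected HEK 293T cells; compounds were incubated for 5 hr, substrate for 2 hr at room temperature.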
A short description of assay [19]: Caspase-3/7 induction in HepG2 cells by small molecules, qHTS cell viability counter screen (AID 1346981). Further: series mostly up to about 92 µM; nearly all actives have a fitted effect of over 30% in size. In short, it runs like this:
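The parent HepG2 line is plated at 2,000 cells per well and rested 5 hr before compound pinning from DMSO stocks. Following a 16-hr treatment at 37 C, a fluorogenic live-cell substrate (CellTiter-Fluor) reports viability after 1 hr.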

The target of assay [20] is Nuclear receptor subfamily 1 group I member 2 (Homo sapiens) (UniProt O75469). Put plainly: Human pregnane X receptor (PXR) small molecule agonists, qHTS assay (AID 1346982). Further: nearly all actives have a fitted effect of over 35% in size. Further: potency means the concentration at half of the fitted maximal effect. The essentials:
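After plating in 5% charcoal-stripped FBS and a 5 hr rest, PXR-Luc HepG2 cells received compounds in DMSO. Following 24 hr at 37 C, ONE-Glo was added and light output read.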
On the % scale 0 is the no-effect control and ±100 the full control effect.

Chain of Progesterone receptor (Homo sapiens) (P06401 whole entry, looked up): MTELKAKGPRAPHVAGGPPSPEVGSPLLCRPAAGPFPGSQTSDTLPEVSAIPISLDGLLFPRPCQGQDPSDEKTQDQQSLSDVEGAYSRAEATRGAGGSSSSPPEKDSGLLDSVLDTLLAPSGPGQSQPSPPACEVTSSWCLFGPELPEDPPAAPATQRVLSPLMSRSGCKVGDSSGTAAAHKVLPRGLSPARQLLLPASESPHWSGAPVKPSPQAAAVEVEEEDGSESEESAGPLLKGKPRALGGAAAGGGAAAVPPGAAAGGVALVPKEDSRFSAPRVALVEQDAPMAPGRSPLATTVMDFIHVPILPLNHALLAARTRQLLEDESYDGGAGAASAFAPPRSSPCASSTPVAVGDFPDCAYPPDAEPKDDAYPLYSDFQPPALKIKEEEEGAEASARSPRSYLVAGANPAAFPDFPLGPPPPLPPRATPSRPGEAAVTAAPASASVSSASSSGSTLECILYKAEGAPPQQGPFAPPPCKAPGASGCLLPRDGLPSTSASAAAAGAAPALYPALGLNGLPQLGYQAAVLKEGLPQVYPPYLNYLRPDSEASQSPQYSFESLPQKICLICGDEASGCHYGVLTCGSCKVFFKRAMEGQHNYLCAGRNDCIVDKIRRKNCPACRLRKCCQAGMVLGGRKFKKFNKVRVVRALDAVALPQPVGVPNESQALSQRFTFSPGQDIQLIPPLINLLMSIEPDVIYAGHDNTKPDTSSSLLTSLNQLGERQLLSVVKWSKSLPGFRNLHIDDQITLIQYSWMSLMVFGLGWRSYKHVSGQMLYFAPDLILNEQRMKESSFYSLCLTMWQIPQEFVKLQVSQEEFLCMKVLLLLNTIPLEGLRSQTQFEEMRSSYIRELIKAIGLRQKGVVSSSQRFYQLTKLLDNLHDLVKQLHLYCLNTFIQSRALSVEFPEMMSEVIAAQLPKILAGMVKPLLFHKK
Chain of Cytochrome P450 2D6 (Homo sapiens) (P10635 whole entry, looked up): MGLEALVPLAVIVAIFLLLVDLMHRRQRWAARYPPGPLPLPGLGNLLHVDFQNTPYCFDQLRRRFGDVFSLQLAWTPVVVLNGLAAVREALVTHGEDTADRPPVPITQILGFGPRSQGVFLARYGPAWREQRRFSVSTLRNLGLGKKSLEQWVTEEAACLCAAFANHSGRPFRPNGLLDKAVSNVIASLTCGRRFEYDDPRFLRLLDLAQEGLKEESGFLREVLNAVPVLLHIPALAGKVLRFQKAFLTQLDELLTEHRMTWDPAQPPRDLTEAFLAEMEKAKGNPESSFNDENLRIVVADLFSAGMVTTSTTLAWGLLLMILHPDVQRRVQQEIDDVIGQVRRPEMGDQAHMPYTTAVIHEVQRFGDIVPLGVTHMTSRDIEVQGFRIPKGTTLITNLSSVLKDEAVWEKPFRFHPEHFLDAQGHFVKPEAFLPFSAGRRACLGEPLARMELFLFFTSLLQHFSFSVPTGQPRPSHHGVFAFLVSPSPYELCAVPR
Chain of Nuclear receptor subfamily 1 group I member 2 (Homo sapiens) (O75469 whole entry, looked up): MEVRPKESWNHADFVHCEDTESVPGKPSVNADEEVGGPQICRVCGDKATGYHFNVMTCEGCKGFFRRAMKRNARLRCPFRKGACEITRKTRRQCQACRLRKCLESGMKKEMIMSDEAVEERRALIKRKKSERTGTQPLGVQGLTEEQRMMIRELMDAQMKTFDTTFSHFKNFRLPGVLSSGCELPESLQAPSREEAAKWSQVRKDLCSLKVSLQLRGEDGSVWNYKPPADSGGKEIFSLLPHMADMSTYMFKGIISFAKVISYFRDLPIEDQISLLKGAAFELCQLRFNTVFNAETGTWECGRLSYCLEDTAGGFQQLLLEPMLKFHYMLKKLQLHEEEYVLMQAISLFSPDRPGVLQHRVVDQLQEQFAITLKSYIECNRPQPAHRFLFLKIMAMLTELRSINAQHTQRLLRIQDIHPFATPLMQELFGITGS
Chain of Thyrotropin-releasing hormone receptor (Homo sapiens) (P34981 whole entry, looked up): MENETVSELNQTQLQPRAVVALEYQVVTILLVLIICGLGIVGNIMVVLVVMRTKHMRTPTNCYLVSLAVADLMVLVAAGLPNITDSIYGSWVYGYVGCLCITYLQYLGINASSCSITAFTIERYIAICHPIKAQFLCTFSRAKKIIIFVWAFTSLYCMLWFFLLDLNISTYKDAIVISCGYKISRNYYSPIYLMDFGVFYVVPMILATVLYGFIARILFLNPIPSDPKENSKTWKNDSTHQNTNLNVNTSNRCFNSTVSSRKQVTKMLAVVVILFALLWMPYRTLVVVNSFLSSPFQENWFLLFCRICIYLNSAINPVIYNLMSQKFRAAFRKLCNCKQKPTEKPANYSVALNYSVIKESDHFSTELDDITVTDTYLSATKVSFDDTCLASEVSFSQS
Chain of Nuclear receptor subfamily 1 group I member 2 (Rattus norvegicus) (Q9R1A7 whole entry, looked up): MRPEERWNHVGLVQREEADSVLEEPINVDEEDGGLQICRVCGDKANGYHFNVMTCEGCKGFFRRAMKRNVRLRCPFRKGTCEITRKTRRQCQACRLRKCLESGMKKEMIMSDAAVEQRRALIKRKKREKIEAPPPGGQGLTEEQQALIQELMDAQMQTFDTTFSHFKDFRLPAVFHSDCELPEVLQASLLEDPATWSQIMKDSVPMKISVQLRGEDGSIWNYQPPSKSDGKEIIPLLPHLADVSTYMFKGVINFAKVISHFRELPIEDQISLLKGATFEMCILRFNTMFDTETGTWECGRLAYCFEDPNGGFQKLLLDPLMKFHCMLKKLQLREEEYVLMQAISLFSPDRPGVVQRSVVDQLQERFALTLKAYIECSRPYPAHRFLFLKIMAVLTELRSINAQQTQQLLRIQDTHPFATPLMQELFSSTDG

Regarding `O=C(CCCN1CC=C(n2c(=O)[nH]c3ccccc32)CC1)c1ccc(F)cc1`, the Potency result in assay [1], in [2], in [3], in [4], in assay [5] and in assay [6] was “inactive” each time. Further, the Potency entry in [7], in [9], in [10], in [11], in assay [12] and in [13] was “inactive” in each case. Besides, the compound was classed as inactive in assay [8]. Further, the Potency in [14] is 2.45 µM (active).
Consider `O=C1C(=O)c2ccccc2C(O)=C1C1CCC(c2ccc(Cl)cc2)CC1` (stereo unspecified), for which the Potency result in assay [1], in assay [2], in assay [3], in assay [4], in assay [5] and in assay [7] was “inactive” throughout. In addition, the Potency result in [9], in assay [10] and in [17] was “inactive” in each case. Further, the outcome in [8] was inactive. Moreover, the Potency was 11.9 µM (active) in [15], 16.8 µM (active) in assay [11] and 2.51 µM (active) in assay [13]. For the same compound, the max activation in [16] was 0.127%.
Consider `CCCCCCCCCCC(=O)O`, for which the Potency result in [1], in assay [2], in assay [3], in [4], in assay [5] and in assay [6] was “inactive” each time. The Potency entry in [7], in assay [18], in [9], in [15], in assay [10] and in [12] was “inactive” throughout. In addition, the Potency entry in assay [19] and in assay [14] was “inactive” each time. The compound was classed as inactive in assay [8].
As to `CN(C(=O)CN(CCO)CC(=O)N(C)C(C)(C)Cc1ccccc1)C(C)(C)Cc1ccccc1`, the Potency entry in assay [1], in assay [2], in assay [3], in [4], in assay [5] and in assay [6] was “inactive” in each case. For the same compound, the Potency entry in assay [7], in [18], in assay [9], in assay [15], in assay [10] and in [12] was “inactive” in each case. In assay [19], the Potency result was “inactive”. In addition, the compound was classed as inactive in [8]. Moreover, the Potency was 2.37 µM (active) in assay [20], 8.91 µM (active) in [17] and 4.36 µM (active) in assay [14].
Regarding `CCn1cc(C(=O)O)c(=O)c2cc(F)c(N3CCNCC3)cc21`, the Potency result in assay [1], in assay [2], in [3], in assay [4], in assay [5] and in assay [6] was “inactive” throughout. Further, the Potency entry in assay [7], in assay [18], in assay [9], in assay [15], in assay [10] and in assay [12] was “inactive” in each case. Besides, the Potency entry in assay [19], in [13] and in [14] was “inactive” throughout. Further, in assay [8], the compound was called inactive.
As to `NNC(=O)CP(=O)(c1ccccc1)c1ccccc1`, the Potency entry in [1], in assay [2], in assay [3], in assay [4], in [5] and in [6] was “inactive” throughout. The Potency result in [7], in [18], in assay [9], in [15], in assay [10] and in [12] was “inactive” each time. Moreover, the Potency entry in assay [19], in assay [20], in [13], in assay [17] and in assay [14] was “inactive” throughout. The compound was called inactive in [8].
`CCC(OCCCOC)OC(C)=O` (stereo unspecified): the Potency result in assay [1], in [2], in assay [3], in assay [4], in assay [5] and in [6] was “inactive” throughout. In addition, the Potency entry in assay [7], in assay [9], in [15], in assay [10], in [11] and in assay [12] was “inactive” in each case. In addition, the Potency entry in [19] and in assay [14] was “inactive” each time. The outcome in assay [8] was inactive.
Take `Cc1[nH]cnc1CN1CCc2c(c3ccccc3n2C)C1=O`: the Potency result in assay [1], in [2], in assay [3], in [4], in assay [5] and in assay [6] was “inactive” each time. Besides, the Potency result in assay [7], in assay [18], in assay [15], in assay [10], in assay [11] and in assay [12] was “inactive” in each case. The Potency result in assay [19], in assay [20], in assay [13] and in assay [17] was “inactive” in each case. Moreover, the max activation in assay [16] is 1.25%.
